Assay results from PubChem BioAssay (NCI).
The panel holds about 83,000 compounds, 20% with a hit somewhere; the sample as a whole holds those more often.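 Activity criterion: percent growth below 10, measured after cells in 96-well plates were exposed to a single compound concentration for 48 hours.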 A number with no mark means an inactive call. The source made the active and inactive calls.

The compounds below were run on HL-60(TB) leukemia (assay: NCI-60 one-dose screen, 48 h (100 = growth as untreated, 0 = no growth, -100 = all killed)). Details: 10 µM unless noted.

Row | Compound | growth
1 | CC(C)(C)CC(C)(C)N(CSc1ccc(Cl)cc1)CSc1ccc(Cl)cc1 | -35.3% (active)
2 | O=C1c2cccc3cccc(c23)C(=O)N1C/C=C/c1ccc2c3c(cccc13)C(=O)N(CCO)C2=O | 94.2%
3 | COc1cc(C)c2c(=O)c3c(oc2c1)C(=O)c1c(O)c(OC)cc(O)c1C3=O | -45.4% (active)
4 | Cn1cc(-c2csc(-c3c[nH]c4ncccc34)n2)c2cc(F)cnc21 | 79.8%
5 | Cc1csc(Nc2nc(-c3cccc(Cl)c3)nc(C(Cl)(Cl)Cl)n2)n1 | -10.2% (active)
6 | COc1ccc2nc3cc(Cl)ccc3c(NCCN)c2c1 | -51.5% (active)
7 | Cn1c(=O)c2c(nc(Br)n2CC(=O)Nc2ccc(F)cc2)n(C)c1=O | 95.3%
8 | COc1cc2ncnc(-n3ncc4cc(NC(=O)Nc5ccc(Cl)c(C)c5)ccc43)c2cc1OC | 114%
9 | N#Cc1c(-c2ccccc2)cc(-c2ccccc2)n(CCCC(=O)O)c1=O | 103%
10 | CC(C)(C)c1ccc(OCCCCCCN2CCNCC2)cc1 | 15.2%
11 | Clc1ccc(-c2nnc(Cn3ccnc3)o2)cc1 | 93.8%
12 | N#Cc1c(N2CCNCC2)nc2sc3cc(Cl)c(Cl)cc3n2c1=N | 89%
13 | Cc1cccc(NC2=C(Cl)C(=O)c3nc(C)ccc3C2=O)c1 | -14.9% (active)
14 | CCOC(=O)c1cc(C(=O)c2cc(OC)cc(OC)c2)n2ncc3ccccc3c12 | -8.3% (active)
15 | COc1ccc(/C=c2\sc3n(c2=O)NC2C(N=3)N(C)C(=O)N2C)cc1 (stereo not given) | 98.4%
16 | NC[C@@H]1O[C@H](O[C@@H]2[C@@H](CO)OC(O[C@@H]3[C@@H](O)[C@H](N)C[C@H](N)[C@H]3OC3O[C@H](CN)[C@@H](O)[C@H](O)[C@H]3N)[C@@H]2O)[C@H](N)[C@@H](O)[C@@H]1O (stereo not given in full) | 94.7%
17 | C=C1C(=O)O[C@@H]2[C@@H]3O[C@@](C)(CC/C=C(\C)CCC[C@@H]2C)[C@H](O)C[C@@H]13 | 14.4%
18 | COc1cc(Cn2ncc3ccc(NC(=O)c4cc5ccccc5oc4=N)cc32)cc(OC)c1OC | 64.8%
19 | Cc1ccc2c(C(C[N+](=O)[O-])c3ccccc3)c(-c3ccccc3)[nH]c2c1 (stereo not given) | -10.4% [9.5 µM] (active)
20 | CC(=O)NCC1c2c(n(C)c3c(Cl)c(Cl)ccc23)C(=O)NC1(C)C (stereo not given) | 84%

Row | Compound | growth
21 | CN(C)c1ccc(/C=C(\C#N)c2cc3ccccc3n2C)cc1 | 2.69% (active)
22 | O=C(Nc1ccc(F)cc1)c1cc([N+](=O)[O-])ccc1O | 59.6%
23 | C=C(C)[C@@H]1CC[C@]2(C(=O)N3CCN(C)CC3)CC[C@]3(C)[C@H](CC[C@@H]4[C@@]5(C)C/C(=C/c6ccco6)C(=O)C(C)(C)[C@@H]5CC[C@]43C)[C@@H]12 | 64.2%
24 | CC(=O)O.CN1[CH-]N(Cc2ccc(C#N)cc2)c2ccccc21.[Ag+] | 102%
25 | O=C(CCN1C(=O)/C(=C/c2ccc(O)cc2)SC1=S)Nc1ccc(Cl)cc1 | 65.5%
26 | NC1=C(/C(N)=N/O)C(c2ccccc2)c2ccc3ccccc3c2O1 (stereo not given) | -19% (active)
27 | COc1ccc(/C=C2\Oc3cc(OCCCCCN4CCCCC4)ccc3C2=O)cc1OC | 97.8%
28 | CC(=O)c1c[nH]c2ccc(-c3ccnc(Nc4ccc(NC(=O)c5cccc(F)c5)c(CN5CCOCC5)c4)n3)cc12 | -24.8% (active)
29 | CN(C)CC1CCCCCC(CN(C)C)C1=O (stereo not given) | 26%
30 | CCCCCN1C=C/C(=C\C(=O)N(C)c2ccccc2Br)c2ccccc21 | 76.9%
31 | COc1cc2nc(N3CCCC3)nc(NCC3CCCCC3)c2cc1OC | -57.2% (active)
32 | CCOC(=O)c1[nH]c(=O)c2c(C)nc(-c3ccccc3)cc2c1O | 111%
33 | C[C@]12CCC(=O)C=C1CC[C@H]1[C@@H]3C[C@@H](O)[C@](O)(C(=O)CO)[C@@]3(C)C[C@H](O)[C@@]12F | 98.1%
34 | NCC(=O)NC(CC(=O)O)C(=O)O (stereo not given) | 90.7%
35 | O=S(=O)(c1ccc(OCCO)cc1)c1ccc(OCCO)cc1 | -0.844% (active)
36 | COc1ccc(-c2[nH]c3ccc(OC)cc3c2/C=C(\C#N)S(=O)(=O)c2ccccc2)cc1 | 8.54% (active)
37 | c1ccc2cc3c(Nc4ccc(N5CCOCC5)cc4)ccnc3cc2c1 | 99.1%
38 | COc1cc(/C=C/c2cc(/C=C/c3ccc(O)c(OC)c3)n(-c3ccc(Cl)cc3)c(=O)n2)ccc1O | 92.6%
39 | COc1cc2c(=O)[nH]c3cc([N+](=O)[O-])ccc3c2cc1[N+](=O)[O-] | 71.1%
40 | CCOC(=O)c1cc(/C=C/c2cccc(Cl)c2)on1 | 74.9%
